Experimental data taken from ChEMBL document CHEMBL4513141, “CO-ADD screening of NIH (USA) - Clinical Collection” (2021).
Measured potencies and affinities stand elsewhere.

Test system: Klebsiella pneumoniae
Details: Concentration 20 uM; ASSAY_TEST Inhibition of Bacterial Growth; detection method Absorption (OD600); MEDIA CAMHB; plate type 384well; NBS; CORNING #3640; time 18 hr

First: CC(=O)SCC(Cc1ccccc1)C(=O)NCC(=O)OCc1ccccc1 (centres undefined) [RACECADOTRIL]
Second: NC(=O)N1c2ccccc2C=Cc2ccccc21 [CARBAMAZEPINE]
The Inhibition of the first is lower: 3.98% for the first, 5.59% for the second.

First: Cl.O.O=C1N(c2ccccc2)c2ccccc2C1(Cc1ccncc1)Cc1ccncc1
Second: CNCCCN1c2ccccc2CCc2ccccc21.Cl [DESIPRAMINE HYDROCHLORIDE]
The Inhibition of the first is higher: 9.02% for the first, 6.09% for the second.

First: CC(COc1ccccc1)NC(C)C(O)c1ccc(O)cc1.Cl (centres undefined) [ISOXSUPRINE HYDROCHLORIDE]
Second: CC(C)[N+]1(C)C2CCC1CC(OC(=O)C(CO)c1ccccc1)C2.[Br-] (centres undefined)
The Inhibition of the first is higher: 7.34% for the first, -0.09% for the second.

First: C=C(CC)C(=O)c1ccc(OCC(=O)O)c(Cl)c1Cl [ETHACRYNIC ACID]
Second: CCOc1cc(CC(=O)N[C@@H](CC(C)C)c2ccccc2N2CCCCC2)ccc1C(=O)O [REPAGLINIDE]
The Inhibition of the first is higher: 8.53% for the first, 3.14% for the second.

Going from `Cc1cccc(C)c1OCC(C)N.Cl` (centres undefined) [MEXILETINE HYDROCHLORIDE] to `Cc1cccc(C)c1NC(=O)C1CCCCN1C.Cl` (centres undefined) [MEPIVACAINE HYDROCHLORIDE], the Inhibition falls from 13.5% to 9.49%.

Compared with `CC12CCC(=O)C=C1CCC1C2CCC2(C)C1CCC2(O)C(=O)CO` (centres undefined), `CC(=O)OCC(=O)[C@@]1(O)CC[C@H]2[C@@H]3C[C@H](C)C4=CC(=O)C=C[C@]4(C)[C@H]3[C@@H](O)C[C@@]21C` [METHYLPREDNISOLONE ACETATE] is higher in Inhibition: 8.14% for the first, 10.69% for the second.

First: O=C1Nc2ccc(Cl)cc2[C@@](C#CC2CC2)(C(F)(F)F)O1 [EFAVIRENZ]
Second: Cl.O[C@@H](c1cc(C(F)(F)F)nc2c(C(F)(F)F)cccc12)[C@H]1CCCCN1
The Inhibition of the first is lower: -2.99% for the first, 14.04% for the second.

Compared with `COc1cc2nc(N3CCN(C(=O)C4COc5ccccc5O4)CC3)nc(N)c2cc1OC` (centres undefined) [DOXAZOSIN], `COc1cc2c(cc1OC)C(=O)C(CC1CCN(Cc3ccccc3)CC1)C2.Cl` (centres undefined) [DONEPEZIL HYDROCHLORIDE] is lower in Inhibition: 13.22% for the first, 5.21% for the second.

Going from `Cc1ncc([N+](=O)[O-])n1CCO` [METRONIDAZOLE] to `Cc1ncc([N+](=O)[O-])n1CC(O)CCl` (centres undefined) [ORNIDAZOLE], the Inhibition rises from 13.91% to 14.36%.

First: CCCNC(C)C(=O)Nc1ccccc1C.Cl (centres undefined) [PRILOCAINE HYDROCHLORIDE]
Second: COc1ccccc1N1CCN(CCCNc2cc(=O)n(C)c(=O)n2C)CC1.Cl [URAPIDIL HYDROCHLORIDE]
The Inhibition of the first is lower: 10.6% for the first, 17.15% for the second.

First: NC(N)=Nc1nc(CSCC/C(N)=N/S(N)(=O)=O)cs1 [FAMOTIDINE]
Second: CCS(=O)(=O)CCn1c([N+](=O)[O-])cnc1C [TINIDAZOLE]
The Inhibition of the first is lower: 2.4% for the first, 6.48% for the second.

Compared with `CCc1ccc(CCOc2ccc(CC3SC(=O)NC3=O)cc2)nc1.Cl` (centres undefined) [PIOGLITAZONE HYDROCHLORIDE], `CC(C)c1ccc2c(c1)c(SC(C)(C)C)c(CC(C)(C)C(=O)O)n2Cc1ccc(Cl)cc1` is higher in Inhibition: 2.41% for the first, 11.6% for the second.

First: CC(C[N+](C)(C)C)OC(N)=O.[Cl-] (centres undefined) [BETHANECHOL CHLORIDE]
Second: O=C(O)c1cccnc1 [NIACIN]
The Inhibition of the first is higher: 8.32% for the first, 4.99% for the second.

Compared with `C=C1/C(=C\C=C2/CCC[C@]3(C)[C@@H]([C@H](C)CCCC(C)(C)O)CC[C@@H]23)C[C@@H](O)C[C@@H]1O` [CALCITRIOL], `CC(=O)OCC(=O)C12OC3(CCCC3)OC1CC1C3CCC4=CC(=O)C=CC4(C)C3(F)C(O)CC12C` (centres undefined) is lower in Inhibition: 21.35% for the first, 13.26% for the second.

First: C=C[C@H]1CN2CC[C@H]1C[C@@H]2[C@@H](O)c1ccnc2ccc(OC)cc12 [QUINIDINE]
Second: COc1c2occc2cc2ccc(=O)oc12 [METHOXSALEN]
The Inhibition of the first is higher: 12.62% for the first, 9.19% for the second.

Compared with `COc1cc(OC)c(C(=O)CCCN2CCCC2)c(OC)c1.Cl`, `Cl.O=C(NCC1CCCCN1)c1cc(OCC(F)(F)F)ccc1OCC(F)(F)F` (centres undefined) is lower in Inhibition: 10.87% for the first, 7.49% for the second.

First: Cl.Clc1cccc(Cl)c1NC1=NCCN1 [CLONIDINE HYDROCHLORIDE]
Second: Cl.Nc1c2c(nc3ccccc13)CCCC2 [TACRINE HYDROCHLORIDE]
The Inhibition of the first is lower: 4.94% for the first, 15.67% for the second.

Compared with `N[C@@H]1CONC1=O` [CYCLOSERINE], `C[C@@H](O)[C@H]1C(=O)N2C(C(=O)O)=C(S[C@@H]3CN[C@H](C(=O)N(C)C)C3)[C@H](C)[C@H]12` [MEROPENEM] is lower in Inhibition: 12% for the first, 0.03% for the second.

`Nc1nc(=O)c2nc(CNc3ccc(C(=O)N[C@@H](CCC(=O)O)C(=O)O)cc3)cnc2[nH]1` [FOLIC ACID] gave an Inhibition of 12.05%.

Test system: Candida albicans
Details: 20 µM

First: CC(=O)SCC(Cc1ccccc1)C(=O)NCC(=O)OCc1ccccc1 (centres undefined) [RACECADOTRIL]
Second: NC(=O)N1c2ccccc2C=Cc2ccccc21 [CARBAMAZEPINE]
The Inhibition of the first is higher: 5.86% for the first, 4.45% for the second.

Going from `Cl.O.O=C1N(c2ccccc2)c2ccccc2C1(Cc1ccncc1)Cc1ccncc1` to `CNCCCN1c2ccccc2CCc2ccccc21.Cl` [DESIPRAMINE HYDROCHLORIDE], the Inhibition falls from 3.32% to 2.92%.

Going from `CC(COc1ccccc1)NC(C)C(O)c1ccc(O)cc1.Cl` (centres undefined) [ISOXSUPRINE HYDROCHLORIDE] to `CC(C)[N+]1(C)C2CCC1CC(OC(=O)C(CO)c1ccccc1)C2.[Br-]` (centres undefined), the Inhibition falls from 3.25% to 0.17%.

First: C=C(CC)C(=O)c1ccc(OCC(=O)O)c(Cl)c1Cl [ETHACRYNIC ACID]
Second: CCOc1cc(CC(=O)N[C@@H](CC(C)C)c2ccccc2N2CCCCC2)ccc1C(=O)O [REPAGLINIDE]
The Inhibition of the first is higher: 21.1% for the first, 4.01% for the second.

Compared with `Cc1cccc(C)c1OCC(C)N.Cl` (centres undefined) [MEXILETINE HYDROCHLORIDE], `Cc1cccc(C)c1NC(=O)C1CCCCN1C.Cl` (centres undefined) [MEPIVACAINE HYDROCHLORIDE] is lower in Inhibition: 3.72% for the first, -0.43% for the second.

Compared with `CC12CCC(=O)C=C1CCC1C2CCC2(C)C1CCC2(O)C(=O)CO` (centres undefined), `CC(=O)OCC(=O)[C@@]1(O)CC[C@H]2[C@@H]3C[C@H](C)C4=CC(=O)C=C[C@]4(C)[C@H]3[C@@H](O)C[C@@]21C` [METHYLPREDNISOLONE ACETATE] is lower in Inhibition: 3.12% for the first, -0.69% for the second.

First: O=C1Nc2ccc(Cl)cc2[C@@](C#CC2CC2)(C(F)(F)F)O1 [EFAVIRENZ]
Second: Cl.O[C@@H](c1cc(C(F)(F)F)nc2c(C(F)(F)F)cccc12)[C@H]1CCCCN1
The Inhibition of the first is lower: 3.86% for the first, 5.35% for the second.

Compared with `COc1cc2nc(N3CCN(C(=O)C4COc5ccccc5O4)CC3)nc(N)c2cc1OC` (centres undefined) [DOXAZOSIN], `COc1cc2c(cc1OC)C(=O)C(CC1CCN(Cc3ccccc3)CC1)C2.Cl` (centres undefined) [DONEPEZIL HYDROCHLORIDE] is lower in Inhibition: 3.14% for the first, 3.08% for the second.

First: Cc1ncc([N+](=O)[O-])n1CCO [METRONIDAZOLE]
Second: Cc1ncc([N+](=O)[O-])n1CC(O)CCl (centres undefined) [ORNIDAZOLE]
The Inhibition of the first is lower: 1.89% for the first, 2.15% for the second.

Compared with `CCCNC(C)C(=O)Nc1ccccc1C.Cl` (centres undefined) [PRILOCAINE HYDROCHLORIDE], `COc1ccccc1N1CCN(CCCNc2cc(=O)n(C)c(=O)n2C)CC1.Cl` [URAPIDIL HYDROCHLORIDE] is higher in Inhibition: 2.91% for the first, 3.19% for the second.

Going from `NC(N)=Nc1nc(CSCC/C(N)=N/S(N)(=O)=O)cs1` [FAMOTIDINE] to `CCS(=O)(=O)CCn1c([N+](=O)[O-])cnc1C` [TINIDAZOLE], the Inhibition rises from 3.01% to 4.29%.

Going from `CCc1ccc(CCOc2ccc(CC3SC(=O)NC3=O)cc2)nc1.Cl` (centres undefined) [PIOGLITAZONE HYDROCHLORIDE] to `CC(C)c1ccc2c(c1)c(SC(C)(C)C)c(CC(C)(C)C(=O)O)n2Cc1ccc(Cl)cc1`, the Inhibition falls from 2.58% to 1.56%.

Going from `CC(C[N+](C)(C)C)OC(N)=O.[Cl-]` (centres undefined) [BETHANECHOL CHLORIDE] to `O=C(O)c1cccnc1` [NIACIN], the Inhibition rises from 0.53% to 2.72%.

Going from `C=C1/C(=C\C=C2/CCC[C@]3(C)[C@@H]([C@H](C)CCCC(C)(C)O)CC[C@@H]23)C[C@@H](O)C[C@@H]1O` [CALCITRIOL] to `CC(=O)OCC(=O)C12OC3(CCCC3)OC1CC1C3CCC4=CC(=O)C=CC4(C)C3(F)C(O)CC12C` (centres undefined), the Inhibition rises from 2.06% to 3.39%.

First: C=C[C@H]1CN2CC[C@H]1C[C@@H]2[C@@H](O)c1ccnc2ccc(OC)cc12 [QUINIDINE]
Second: COc1c2occc2cc2ccc(=O)oc12 [METHOXSALEN]
The Inhibition of the first is lower: -0.46% for the first, 5.22% for the second.

Going from `COc1cc(OC)c(C(=O)CCCN2CCCC2)c(OC)c1.Cl` to `Cl.O=C(NCC1CCCCN1)c1cc(OCC(F)(F)F)ccc1OCC(F)(F)F` (centres undefined), the Inhibition falls from 3.75% to 3.33%.

First: Cl.Clc1cccc(Cl)c1NC1=NCCN1 [CLONIDINE HYDROCHLORIDE]
Second: Cl.Nc1c2c(nc3ccccc13)CCCC2 [TACRINE HYDROCHLORIDE]
The Inhibition of the first is higher: 3.3% for the first, 1.65% for the second.

First: N[C@@H]1CONC1=O [CYCLOSERINE]
Second: C[C@@H](O)[C@H]1C(=O)N2C(C(=O)O)=C(S[C@@H]3CN[C@H](C(=O)N(C)C)C3)[C@H](C)[C@H]12 [MEROPENEM]
The Inhibition of the first is lower: 1.72% for the first, 3.42% for the second.

`Nc1nc(=O)c2nc(CNc3ccc(C(=O)N[C@@H](CCC(=O)O)C(=O)O)cc3)cnc2[nH]1` [FOLIC ACID] gave an Inhibition of 1.12%.
